Experimental findings from PubChem BioAssay are described below.

A short description of test [1]: reducers of endogenous Her2 protein level, primary screen, SKBR3 breast tumor cells, AlphaScreen, ATP viability (AID 461;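 active = Her2 level under about 52% in both replicate screens, with viability over 70% of control, limit read from the data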;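 for Her2 level: lower value means less Her2 protein in the cells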;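 for viability: percent of carrier control wells set as 100% viability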). The conditions noted are these: 18-24 h, measured here: SKBR3 viability, ATP luminescence, at 10 µM. (Alpha assays give light when donor and acceptor beads are brought close together.)
Test [2] addresses Receptor tyrosine-protein kinase erbB-2 (Homo sapiens) (UniProt P04626). The test is described as above. The conditions noted are these: 18-24 h, at 10 µM, stronger effect = lower value.
A short description of test [3]: SK-BR-3 cell growth inhibitors, pilot screen, 24 h, human (AID 572;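 active = viability at or below 10% of carrier control in both of two separate runs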;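 note: compound exposure lasted between 18 and 24 h rather than exactly 24 h; 100% = carrier-treated control wells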). The conditions noted are these: SK-BR-3 viability, CellTiter-Glo luminescence, at 10 µM, stronger effect = lower value.
Test [4] is described as follows: HUVEC growth inhibition – cell-based, human, primary screen (AID 575;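 active = viability at or below 30% in both replicate assays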;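 note: 100% = median of untreated cell wells with 0.1% DMSO on each plate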). The note with it: HUVEC proliferation, CellTiter-Glo luminescence, 72 h; at 10 µM; stronger effect = lower value.
Test [5] in a line: growth inhibitors of H69AR lung tumor, primary screen, human, duplicate replicates (AID 580;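 active = viability at or under a set limit in both replicates, limit being median viability minus 3 SD, cut at about 48% in these data, passing the limit was not always enough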;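 note: 100% = mean luminescence of untreated wells and 0% = no signal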). The conditions noted are these: H69AR lung tumor cells viability, ATP luminescence, 72 h; at 10 µM; stronger effect = lower value.
Test [6] in a line: reversal of MRP1-mediated doxorubicin resistance, pilot screen, H69AR cells, doxorubicin co-treatment (AID 601;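 active = viability loss from added drug above about 55%, and viability with drug at most 40%, in both replicates, limit read from the data, passing the limit was not always enough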). The note with it: CellTiter-Glo, 72 h, at 10 µM; for differential viability (reversal): stronger effect = higher value.
Test [7] is described as follows: 384-well plate pilot, post-Golgi transport modulator project, inhibition of yeast transport mutant growth (AID 636; in the data active = inhibition above about 31%). The note with it: absorbance 615 nm, about 18 h, stronger effect = higher value.
A short description of test [8]: growth suppression of yeast trafficking mutant, preliminary HTS, modulators of trafficking downstream of Golgi apparatus project, 1536-format plate, OD 615 nm (AID 637). The conditions noted are these: yeast transport mutant growth, absorbance 615 nm, 18 h; stronger effect = higher value.
Test [9] is described as follows: OD615 S. cerevisiae growth inhibition, permissive medium, pilot counter-assay, permissive growth control for S. cerevisiae lifespan shortening project (AID 705;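 active = growth inhibition above 25% in both replicates, a cutoff set 3 SD above the mean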). The note with it: OD615, 24 h, at 10 µM, stronger effect = higher value.
A short description of test [10]: Restrictive medium S. cerevisiae growth inhibition, OD615, pilot screen of yeast lifespan reduction project, restrictive growth control (AID 706;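 active = growth inhibition above a set limit, 3 SD over mean compound inhibition, in both replicates, cut at about 43% in these data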;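 note: modified DeaD lifespan yeast strain shifted to restrictive glucose medium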). The conditions noted are these: OD615, 48 h, at 10 µM, stronger effect = higher value.
A short description of test [11]: viability gain of MRP-1-high H69AR cells under doxorubicin, pilot screen, MRP-1 activator project, CellTiter-Glo, duplicate (AID 807;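 active = viability increase at or above a cutoff of the median across tested compounds plus 3 SD, cut at about 8.5% in these data, passing the limit was not always enough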;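 note: compound pretreatment 18-22 h then 72 h combined with doxorubicin; 0% = doxorubicin alone and 100% = vehicle without doxorubicin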). The note with it: H69AR viability with doxorubicin, CellTiter-Glo luminescence; at 10 µM; stronger effect = higher value.
A short description of test [12]: growth suppression of beta-catenin knockout HCT116, pilot screen, human colon tumor cells (AID 823;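 active = cell viability at or below a set limit in both duplicate runs, the limit being the all-compound median minus 4 SD, cut at about 23% in these data, passing the limit was not always enough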;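 note: 0% = wells killed by 20 µM Hyamine and 100% = untreated DMSO cell wells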). The note with it: CellTiter-Glo, 60 h, at 10 µM, stronger effect = lower value. (In ATP-based viability assays light output follows the ATP content of the culture.)
Test [13] is described as follows: growth suppression of PTEN-deleted HCT116, pilot screen, cell-based, HCT116 clonal line, CellTiter-Glo (AID 824;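 active = viability at or below 27.92% in each of two runs, the all-compound median minus 4 SD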;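 note: 0% = 20 µM Hyamine control and 100% = vehicle cell control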). The conditions noted are these: 60 h, at 10 µM, stronger effect = lower value.
Test [14] can be described thus: inhibitors of the yeast RAM network, pilot screen, dse1pr::URA3 reporter, 5-FOA selection (AID 869;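 active = inhibition over a set limit, the all-compound mean plus 3 SD, in both replicate runs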;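 note: 0% = DMSO wells with no growth and 100% = 10 µM 1-NA-PP1 with full growth; RAM network block rescues cells from 5-FOA so hits raise OD615 growth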). The note with it: S. cerevisiae dse1pr::URA3 5-FOA growth, OD615, 2 d; at 10 µM; stronger effect = higher value; strain carries analog-sensitive mutant Cbk1 kinase.
A short description of test [15]: RAM signaling pathway blockade in yeast – S. cerevisiae, Pdr1DBD-CYC8 efflux-inhibited sensitized strain, primary screen (AID 1298;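 active = RAM network inhibition above 8.4% in each of two replicates, 3 SD over the compound average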;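 note: 0% = DMSO untreated cells without growth and 100% = 10 µM 1-NA-PP1 full growth; higher means more yeast growth rescued from 5-FOA killing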). The conditions noted are these: S. cerevisiae cbk1-as DSE1-URA3 strain, 5-FOA growth OD615, 2 d; at 50 µM; stronger effect = higher value.
Where [16] appears, read: H69AR cells + 2 uM doxorubicin, measured here: viability with 2 uM doxorubicin, stronger effect = lower value.
[17] abbreviates: H69AR cells, compound alone cytotoxicity.

Records with an inconclusive call do not appear. Activity calls are given as the source filed them. Cut-off read from the data, not from the text of the source, unless noted: active = inhibition above about 30%; inactive = the rest.

Chain of Receptor tyrosine-protein kinase erbB-2 (Homo sapiens) (P04626 whole entry, looked up): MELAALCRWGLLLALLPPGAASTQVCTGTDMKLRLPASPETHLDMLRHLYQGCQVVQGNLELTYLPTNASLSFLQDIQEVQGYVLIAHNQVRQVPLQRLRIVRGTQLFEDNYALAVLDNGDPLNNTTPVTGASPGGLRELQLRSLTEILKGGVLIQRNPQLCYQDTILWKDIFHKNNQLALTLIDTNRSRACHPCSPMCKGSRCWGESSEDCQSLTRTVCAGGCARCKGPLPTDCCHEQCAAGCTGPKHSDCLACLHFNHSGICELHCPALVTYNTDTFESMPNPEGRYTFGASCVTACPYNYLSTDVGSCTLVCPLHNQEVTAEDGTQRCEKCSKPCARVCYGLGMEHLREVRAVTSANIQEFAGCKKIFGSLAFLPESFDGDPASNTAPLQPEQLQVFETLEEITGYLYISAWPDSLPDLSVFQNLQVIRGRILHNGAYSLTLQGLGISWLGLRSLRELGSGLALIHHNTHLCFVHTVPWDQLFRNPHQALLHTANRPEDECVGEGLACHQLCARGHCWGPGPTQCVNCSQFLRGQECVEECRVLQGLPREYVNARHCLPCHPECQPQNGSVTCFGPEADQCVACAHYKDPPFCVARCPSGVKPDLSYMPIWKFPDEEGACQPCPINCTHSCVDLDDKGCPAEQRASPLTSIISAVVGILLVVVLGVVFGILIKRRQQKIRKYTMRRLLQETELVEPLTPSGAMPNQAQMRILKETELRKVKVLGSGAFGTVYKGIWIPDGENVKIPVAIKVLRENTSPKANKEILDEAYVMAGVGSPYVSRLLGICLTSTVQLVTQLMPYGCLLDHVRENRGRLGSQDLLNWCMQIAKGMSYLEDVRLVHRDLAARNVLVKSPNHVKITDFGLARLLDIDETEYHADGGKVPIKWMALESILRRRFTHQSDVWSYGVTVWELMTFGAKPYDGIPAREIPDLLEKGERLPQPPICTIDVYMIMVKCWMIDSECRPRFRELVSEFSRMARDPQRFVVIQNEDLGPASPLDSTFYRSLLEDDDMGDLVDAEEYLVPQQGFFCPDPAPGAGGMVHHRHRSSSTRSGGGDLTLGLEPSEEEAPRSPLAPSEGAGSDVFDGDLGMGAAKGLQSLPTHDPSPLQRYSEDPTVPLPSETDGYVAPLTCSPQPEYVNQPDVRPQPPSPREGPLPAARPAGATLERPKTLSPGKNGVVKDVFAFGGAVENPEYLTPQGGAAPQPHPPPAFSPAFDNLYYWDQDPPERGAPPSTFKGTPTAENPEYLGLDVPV

What is called viability is a read-out of living cells in per cent, often relative to untreated cells. By inhibition is commonly meant the relative decrease from the control value, in per cent. Consider `Cc1nnc(NC(=O)CSc2nc3c(c(=O)n2C)SC(C)C3)s1` (stereo not drawn), for which the viability was 89% in test [1]; 89% (inactive) in test [3]; 79.4% (inactive) in [4]; 84.8% (inactive) in test [5]; 80% in test [6] (setting [16]); 84.8% in test [6] (setting [17]). For the same compound, the viability in test [12] was 104% (inactive); in test [13] it was 99.6% (inactive). Further, the Her2 level in test [2] was 80% (inactive). Also, the differential viability (reversal) in test [6] (H69AR cells + 2 uM doxorubicin) is 4.81% (inactive). The values for the inhibition in [7], in test [8] and in test [14] were -6.27% (inactive), 4.17% (inactive) and 2.09% (inactive), respectively. Moreover, the growth inhibition in [9] is -11.1% (inactive); in test [10], -18.2% (inactive). For the same compound, in [11], the viability increase was 0.31% (inactive). For the same compound, in test [15], the RAM network inhibition was 9.95% (inactive).
For `CCC(C)(C(=O)NC1CCCC1)N(Cc1cccs1)C(C)=O` (stereo not drawn), the viability in [1] is 120%; in [3] it was 120% (inactive); in [4], 102% (inactive); in test [5], 96.9% (inactive); in test [6] (setting [16]), 90.2%; in test [6] (setting [17]), 96.9%. Also, the viability in [12] was 108% (inactive); in [13] it was 96.3% (inactive). Besides, the Her2 level in test [2] was 83.5% (inactive). In [6] (H69AR cells + 2 uM doxorubicin), the differential viability (reversal) is 6.71% (inactive). Moreover, the inhibition in test [7] is -9.04% (inactive); in test [8] it was 5.08% (inactive); in test [14], 0.55% (inactive). The growth inhibition is -17.6% (inactive) in [9] and -23.3% (inactive) in test [10]. In addition, the viability increase in test [11] is -0.17% (inactive). Also, in test [15], the RAM network inhibition is 4.23% (inactive).
`CCN(C1CCCCC1)S(=O)(=O)c1ccc(S(=O)(=O)N2CCN(CCC#N)CC2)cc1`: the viability was 105% in test [1]; 105% (inactive) in [3]; 75.8% (inactive) in test [4]; 87.8% (inactive) in test [5]; 98.3% in [6] (setting [16]); 87.8% in [6] (setting [17]). For the same compound, the viability in test [12] was 86.6% (inactive); in [13], 85.9% (inactive). Also, in [2], the Her2 level was 114% (inactive). For the same compound, the differential viability (reversal) in [6] (H69AR cells + 2 uM doxorubicin) is -10.4% (inactive). Also, the values for the inhibition in test [7], in [8] and in test [14] were -1.28% (inactive), -3.5% (inactive) and 0.645% (inactive), respectively. For the same compound, the growth inhibition was 4.85% (inactive) in [9] and 3.67% (inactive) in test [10]. Moreover, in [11], the viability increase was -3.47% (inactive). For the same compound, in [15], the RAM network inhibition is -1.33% (inactive).
For `Cc1c(-n2c(CN3C(=O)c4ccccc4C3=O)nc3ccccc3c2=O)c(=O)n(-c2ccccc2)n1C`, the viability in test [1] was 93.5%; in test [3] it was 93.5% (inactive); in [4], 105% (inactive); in test [5] it was 101% (inactive); in [6] (setting [16]) it was 97%; in test [6] (setting [17]), 101%. Also, the viability in test [12] is 102% (inactive); in [13], 99.6% (inactive). In [2], the Her2 level is 110% (inactive). For the same compound, the differential viability (reversal) in test [6] (H69AR cells + 2 uM doxorubicin) is 3.82% (inactive). The inhibition in test [7] was -1.76% (inactive); in [8] it was 4.6% (inactive); in [14], 1.4% (inactive). The growth inhibition in [9] is -2.33% (inactive); in test [10], 2.67% (inactive). The viability increase in test [11] is -1.08% (inactive). Moreover, the RAM network inhibition in test [15] is 5.4% (inactive).
Take `CC1=C(C(=O)OC(C)C)C(c2ccccn2)n2ncnc2N1` (stereo not drawn): the viability was 108% in [1]; 108% (inactive) in test [3]; 89.5% (inactive) in [4]; 98.1% (inactive) in [5]; 92.1% in [6] (setting [16]); 98.1% in [6] (setting [17]). The viability was 106% (inactive) in test [12] and 99.5% (inactive) in test [13]. In [2], the Her2 level is 113% (inactive). For the same compound, the differential viability (reversal) in [6] (H69AR cells + 2 uM doxorubicin) is 6.04% (inactive). For the same compound, the inhibition in test [7] was -3.2% (inactive); in [8], 0.83% (inactive); in test [14], 2.84% (inactive). The growth inhibition in test [9] is -5.88% (inactive); in test [10] it was -3.54% (inactive). Moreover, in test [11], the viability increase was -0.55% (inactive). Moreover, the RAM network inhibition in test [15] is 7.35% (inactive).
For the compound `COc1ccc(S(=O)(=O)Cc2ccc(C(=O)N3CCN(c4ccccc4)CC3)o2)cc1`, the viability in test [1] is 72.5%; in test [3], 72.5% (inactive); in test [4] it was 104% (inactive); in [5], 84.4% (inactive); in test [6] (setting [16]), 86.1%; in [6] (setting [17]) it was 84.4%. The viability in [12] was 88.8% (inactive); in test [13], 89.3% (inactive). For the same compound, in [2], the Her2 level is 115% (inactive). In addition, in [6] (H69AR cells + 2 uM doxorubicin), the differential viability (reversal) is -1.7% (inactive). For the same compound, the inhibition was -2.8% (inactive) in test [7], -7.5% (inactive) in test [8] and 0.76% (inactive) in test [14]. Also, the growth inhibition in test [9] was -11.7% (inactive); in test [10] it was -18.9% (inactive). Further, the viability increase in [11] was -2.99% (inactive). For the same compound, in [15], the RAM network inhibition is 8.54% (inactive).
Turning to `COc1cccc(C2CC(=O)Nc3cc4c(cc32)OCCO4)c1OC(C)C` (stereo not drawn), the viability in test [1] is 99%; in [3], 99% (inactive); in test [4], 84.6% (inactive); in [5] it was 41.2% (active); in test [6] (setting [16]), 70.7%; in test [6] (setting [17]) it was 41.2%. The viability was 65.7% (inactive) in test [12] and 65% (inactive) in test [13]. Further, the Her2 level in test [2] was 88.5% (inactive). The differential viability (reversal) in test [6] (H69AR cells + 2 uM doxorubicin) was -29.5% (inactive). In addition, the inhibition in test [7] is -1.2% (inactive); in [8], -3.61% (inactive); in [14], 0.76% (inactive). Moreover, the results for the growth inhibition in test [9] and in test [10] were -3.68% (inactive) and 0.265% (inactive), respectively. The viability increase in test [11] is -4.91% (inactive). Further, in test [15], the RAM network inhibition is 2.97% (inactive).
As for `O=C(c1cc2ccccc2oc1=O)N1CCN(c2ccc(N3CCOCC3)nn2)CC1`, the viability in test [1] is 98%; in test [3] it was 98% (inactive); in test [4], 88.5% (inactive); in [5], 101% (inactive); in test [6] (setting [16]) it was 93.9%; in test [6] (setting [17]), 101%. In addition, the viability in [12] is 101% (inactive); in [13], 96.6% (inactive). The Her2 level in test [2] was 118% (inactive). Also, in [6] (H69AR cells + 2 uM doxorubicin), the differential viability (reversal) was 7.39% (inactive). Further, the inhibition in test [7] was -0.77% (inactive); in [8], -2% (inactive); in test [14], 0.885% (inactive). For the same compound, the values for the growth inhibition in test [9] and in test [10] were 5.29% (inactive) and -7.26% (inactive), respectively. Moreover, the viability increase in test [11] is -1.81% (inactive). Also, in test [15], the RAM network inhibition was -0.58% (inactive).
Consider `CCOCCCNC(=O)CN1CCN(Cc2ccccc2C)C1=O`, for which the viability is 83.5% in [1]; 83.5% (inactive) in test [3]; 97.8% (inactive) in test [4]; 97% (inactive) in test [5]; 89.9% in test [6] (setting [16]); 97% in test [6] (setting [17]). Further, the viability is 94.7% (inactive) in [12] and 86.8% (inactive) in test [13]. Moreover, the Her2 level in test [2] is 96% (inactive). Also, in test [6] (H69AR cells + 2 uM doxorubicin), the differential viability (reversal) was 7.06% (inactive). The inhibition is -6.8% (inactive) in test [7], -7.7% (inactive) in test [8] and 1.54% (inactive) in [14]. The figures for the growth inhibition in test [9] and in test [10] were -4.88% (inactive) and 6.12% (inactive), respectively. Besides, the viability increase in test [11] is 0.02% (inactive). In [15], the RAM network inhibition was 1.29% (inactive).
